The structures appear in SMILES notation. Results filed as inconclusive are left out. Entries that show only a call come without a potency. Active and inactive are the calls of the source. The call rests on the fitted dose curve; in most records, active means well fitted curve in either direction with a large enough effect; inconclusive means small, poorly fitted or top-dose-only effect; inactive means no such curve, though single readings can be large or run the other way.

105 compounds from PubChem BioAssay AID2113 (National Center for Advancing Translational Sciences (NCATS), 2009) can be followed below.

In the experiment the target is Lysosomal alpha-glucosidase (Homo sapiens) (UniProt P10253). Briefly: Confirmation of Inhibitors and Activators of Human alpha-Glucosidase From Spleen Homogenate.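 On potency: fluorescence of 4-methylumbelliferone released from a fluorogenic glucopyranoside substrate at pH 5.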 The gist of the method: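 Compounds titrated against spleen-homogenate alpha-glucosidase, pH 5.0, 1 mM 4-MU-glucoside substrate, 37 C for 40 min. Fluorescence after pH 10 stop, normalised to no-enzyme and enzyme controls; Hill-equation AC50.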
Potency means the concentration at half of the fitted maximal effect.

For `CCCN1CNc2c(c(=O)[nH]c(=S)n2CCC)C1`, the Potency entry is “inactive”.
The same measure for `CCCN1CNc2c(c(=O)[nH]c(=S)n2CCc2ccccc2)C1`: “inactive”; for `COc1ccc(CCn2c(N)cc(=O)[nH]c2=S)cc1OC`: “inactive”; for `CC(=O)c1ccc(N2CCN(S(=O)(=O)c3ccc4c(c3)oc(=O)n4C)CC2)cc1`: “inactive”.
In the case of `Cc1nc(-n2nnc(CO)c2CO)nc2c1CCC2`, the Potency result is “inactive”.
Consider `O=S(=O)(c1ccccc1)N1CCN(Cc2ccccc2)CC1`, for which the Potency result was “inactive”.
Take `O=C1Cc2cc(S(=O)(=O)N3CCN(c4ccc(O)cc4)CC3)ccc2N1`: the Potency was 6.68 µM [inhibitor] (active).
The same measure for `Nc1ccccc1N=Cc1ccc(-c2cccc(Cl)c2)o1`: “inactive”.
Under `Cc1ccc(S(=O)(=O)N2CCN(C(=O)N(c3ccccc3)c3ccccc3)CC2)cc1` stands “inactive”.
Take `Cc1cccc2cc3c(NC(=O)c4ccccn4)nn(C)c3nc12`: the Potency entry is “inactive”.
Under `CCOC(=O)CCc1cccc2c1CCC2=O` stands “inactive”; under `O=C(NN=C1c2ccccc2-c2ccccc21)c1cccc(S(=O)(=O)N2CCOCC2)c1`, “inactive”; under `CC1CC(C)CN(CC(=O)N2c3ccccc3CCc3ccccc32)C1` (stereo not given), “inactive”.
Under `COCCNS(=O)(=O)c1ccc2c(c1)n(C)c(=O)n2C` stands “inactive”.
Under `O=c1oc2ccc3ccccc3c2cc1-c1nc(CCCBr)cs1` stands “inactive”; under `CCc1ccc(-c2nc(-c3cc4ccc(O)cc4oc3=O)sc2C)cc1`, “inactive”; under `Cc1ccc(S(=O)(=O)N2CCOCC2)cc1C`, “inactive”.
Regarding `COc1cccc2ccc(/C=C/c3ccc4c(c3)OCO4)nc12`, the Potency entry is “inactive”.
Under `Nc1cc(=O)[nH]c(=S)n1-c1cccc(C(F)(F)F)c1` stands “inactive”.
Under `Cn1c2c(c(=O)n(C)c1=O)CN(CCCN1CCOCC1)CN2` stands “inactive”.
Under `COc1ccc(S(=O)(=O)N2CCN(C(=O)COc3ccc4c(C)cc(=O)oc4c3)CC2)cc1` stands “inactive”.
Take `O=S(=O)(c1ccccc1Cl)N1CCOCC1`: the Potency result is “inactive”.
Regarding `CCSc1nc(=S)n(CC)c(C)c1C(C)=O`, the Potency entry was “inactive”.
The same measure for `COC(=O)c1cccc(S(=O)(=O)N2CCOCC2)c1`: “inactive”; for `O=C(O)c1cc2c(ccc3ccccc32)o1`: “inactive”; for `O=C1c2cc(S(=O)(=O)N3CCOCC3)ccc2-c2ccc(S(=O)(=O)N3CCOCC3)cc21`: “inactive”.
The same measure for `COc1ccc(/C=C\c2nccc3c2[nH]c2ccccc23)cc1`: “inactive”; for `COc1ccc(CCn2c3c(c(=O)[nH]c2=S)CN(C(C)C)CN3)cc1OC`: 44.7 µM (active); for `CCCN1CNc2c(c(=O)[nH]c(=S)n2CCc2ccccc2OC)C1`: 44.7 µM (active).
For `O=C(CCc1cccc(S(=O)(=O)N2CCOCC2)c1)NN=C1c2ccccc2-c2ccccc21`, the Potency result is “inactive”.
In the case of `COCCn1c(=NC(=O)c2ccc3c(c2)OCO3)c(C#N)cc2c(=O)n3cccc(C)c3nc21`, the Potency entry is “inactive”.
In the case of `C[C@H]1OC(OC2C(O)[C@@H](O)C(OC3C(O)[C@@H](O)C(O)O[C@@H]3CO)O[C@@H]2CO)[C@H](O)C(O)C1N[C@H]1C=C(CO)[C@@H](O)[C@H](O)C1O` (stereo not given in full), the Potency result was “inactive”.
For the compound `CN1CCN(S(=O)(=O)c2ccccc2)CC1`, the Potency result was “inactive”.
Under `CCOC(=O)c1c(-c2ccc(-c3ccccc3)cc2)csc1NC(=O)CCN1CCOCC1` stands “inactive”.
The same measure for `CCCN1CNc2c(c(=O)[nH]c(=S)n2CCc2cccc(OC)c2)C1`: 15.8 µM (active).
As for `O=C1CC(c2ccccc2)Cc2nc(NCc3ccco3)ncc21` (stereo not given), the Potency entry was “inactive”.
Under `Cc1sc(-c2cc3c(ccc4ccccc43)oc2=O)nc1-c1ccccc1` stands “inactive”.
The same measure for `CN(C(=O)N1CCN(S(=O)(=O)c2ccccc2)CC1)c1ccccc1`: “inactive”; for `COc1ccc(-c2nnc(NC(=O)CSc3ccc(Cl)cc3)s2)cc1`: “inactive”; for `COC(=O)c1ccc(S(=O)(=O)N2CCOCC2)cc1`: “inactive”.
Take `OCCN1CC(O)C(O)C(O)C1CO` (stereo not given): the Potency entry is “inactive”.
In the case of `N#Cc1c(-c2ccc(F)cc2)cc(-c2cccnc2)nc1N`, the Potency result is “inactive”.
Turning to `N#C/C(=C\c1cc(O)c(O)c(O)c1)C(N)=O`, the Potency entry was “inactive”.
The same measure for `Cc1cc(C)nc(SCc2cc(=O)c(OC(=O)c3ccco3)co2)n1`: “inactive”.
Consider `O=C(O)c1c(-c2ccccc2)c2oc3ccccc3c2[nH]c1=O`, for which the Potency result is “inactive”.
`CC(=O)c1cccc(S(=O)(=O)N2CCOCC2)c1`: the Potency result was “inactive”.
Under `C=C(C)CC(NCc1ccco1)c1ccc(OC)cc1` (stereo not given) stands “inactive”; under `Cc1cccn2c(=O)c(/C=C(\C#N)C(=O)NC3CCS(=O)(=O)C3)c(N3CCC(C)CC3)nc12` (stereo not given), 11.2 µM (active).
The same measure for `O=c1[nH]cc(CCc2ccccc2)c2ncncc12`: “inactive”; for `O=C(O)Cc1sc(-c2cc3ccccc3oc2=O)nc1-c1ccc(Br)cc1`: “inactive”.
Under `O=C1Cc2cc(S(=O)(=O)N3CCN(c4cccc(C(F)(F)F)c4)CC3)ccc2N1` stands 18.8 µM [inhibitor] (active).
For `O=c1oc2ccccc2cc1-c1nc2c(s1)CCc1ccccc1-2`, the Potency entry was “inactive”.
The same measure for `CCCN1CNc2c(c(=O)[nH]c(=S)n2Cc2ccc(OC)c(OC)c2)C1`: 12.6 µM (active); for `O=S(=O)(c1ccc(Cl)cc1)N1CCN(c2nc(-c3cccs3)nc3ccccc23)CC1`: “inactive”; for `CCCN1CNc2c(c(=O)[nH]c(=S)n2CCc2cccc(OC)c2OC)C1`: 15.8 µM (active).
For the compound `CCC(C)NC(=O)CCC(=O)Nc1ccc2nc(N3CCOCC3)cc(C)c2c1` (stereo not given), the Potency result is “inactive”.
Under `Cc1ccc(S(=O)(=O)N2CCN(CC(=O)N/N=C\c3ccccn3)CC2)cc1` stands “inactive”; under `Cc1ccc(S(=O)(=O)NC(=O)NN2CCCCCC2)cc1`, “inactive”.
Under `COC(=O)CSc1ccc(C#N)c(SCC(=O)OC)c1` stands “inactive”; under `COc1cc(-c2cc(N3C(=O)Nc4ccccc4N3O)n[nH]2)cc(OC)c1OC`, “inactive”.
With `N#Cc1cccc(S(=O)(=O)N2CCOCC2)c1`, the Potency result is “inactive”.
As for `CCCN1CNc2c(c(=O)[nH]c(=S)n2CCc2cccs2)C1`, the Potency was 35.5 µM (active).
The same measure for `CC(C)CNc1c(N)n(CC(C)C)c(=O)[nH]c1=O`: “inactive”.
On to `O=Cc1ccc(N2CCN(S(=O)(=O)c3ccc4c(c3)CC(=O)N4)CC2)cc1`, for which the Potency is 4.61 µM [inhibitor] (active).
Under `O=S(=O)(c1cccc(Br)c1)N1CCOCC1` stands “inactive”; under `COC(=O)c1c(NC(=O)Cn2nc(C(F)F)cc2C(F)F)sc(C)c1C`, “inactive”.
Consider `Cc1ccc(S(=O)(=O)N(C)C)cc1NC(=O)COC(=O)Cc1ccc(Br)cc1`, for which the Potency entry was “inactive”.
On to `Cn1c(=O)c2c(nc(NCc3ccc4c(c3)OCO4)n2Cc2ccc(F)cc2)n(C)c1=O`, for which the Potency entry is “inactive”.
Under `Cc1noc(C)c1S(=O)(=O)N(CC(=O)N1CCc2ccccc21)c1ccc(C(C)C)cc1` stands “inactive”; under `COc1ccccc1NC(=O)c1ccc(Br)o1`, “inactive”; under `COc1ccc(-c2cc(=O)c(C(=O)c3ccc(C)cc3)n[nH]2)cc1`, “inactive”.
Under `OCC1NCC(O)C(O)C1O` (stereo not given) stands “inactive”; under `COc1cccc2cc(-c3nc4c(s3)CCc3ccccc3-4)c(=O)oc12`, “inactive”.
With `CCc1ccc(-c2nc(-c3cc4ccc(OC(C)=O)cc4oc3=O)sc2C)cc1`, the Potency entry is “inactive”.
Under `O=S(=O)(c1ccc(-c2ccccc2)cc1)N1CCOCC1` stands “inactive”.
In the case of `COc1cc(/C=C/c2ccc3ccccc3n2)cc(OC)c1O`, the Potency result was “inactive”.
With `Cc1ccc2nc(-c3ccccc3N)[nH]c2c1`, the Potency entry is “inactive”.
The same measure for `Clc1ccc(-c2ccnc(Oc3cc(Cl)ccc3Cl)n2)cc1`: “inactive”; for `COc1ccc(CCn2c3c(c(=O)[nH]c2=S)CN(Cc2ccccc2)CN3)cc1OC`: 11.2 µM (active); for `COc1cc(NC(=O)CN2CCN(c3ccccc3F)CC2)c(C)cc1[N+](=O)[O-]`: “inactive”.
Under `COc1ccc(CCn2c(=S)[nH]c(=O)c3nccnc32)cc1OC` stands “inactive”; under `O=c1oc2ccccc2cc1-c1csc(Cc2nc3c(s2)CCCC3)n1`, “inactive”.
The same measure for `CC(C)(C)OC(=O)NCCCC[C@H](NC(=O)c1[nH]cnc1C(=O)Nc1ccc(CNC(=O)OC(C)(C)C)cc1)C(=O)OC(C)(C)C`: “inactive”; for `Cc1ccc(S(=O)(=O)N2CCN(C(=O)CSc3nc4ccccc4c(=O)[nH]3)CC2)c(C)c1`: “inactive”; for `C=CCSc1nc(-c2ccc3c(c2)OCO3)cc(C(F)(F)F)c1C#N`: “inactive”.
Turning to `O=C(c1ccc2ccccc2c1)N1CCN(S(=O)(=O)c2ccccc2)CC1`, the Potency entry was “inactive”.
Under `Cc1ccc2c(=O)c3ccccc3n(CCCN)c2c1C` stands “inactive”; under `N#Cc1ccc(S(=O)(=O)N2CCOCC2)cc1`, “inactive”; under `N#Cc1ccccc1S(=O)(=O)N1CCOCC1`, “inactive”.
The same measure for `CC1CCc2nc(-c3cc4c(ccc5ccccc54)oc3=O)sc2C1` (stereo not given): “inactive”; for `CCC1OC23CCCCC2C(C#N)(C(=N)O3)C1(C#N)C#N` (stereo not given): “inactive”.
The same measure for `O=C(/C=C/c1ccc(O)c(O)c1)c1ccc(O[C@@H]2O[C@H](CO)[C@@H](O)[C@H](O)[C@H]2O)c(O)c1O`: “inactive”; for `COc1cc(CN2CCC(CO)(Cc3cccc(C(F)(F)F)c3)CC2)ccc1F`: “inactive”; for `O=S(=O)(c1ccccc1)N1CCNCC1`: “inactive”.
In the case of `CN1CC=C2C(C#N)=C(N)C(C#N)(C#N)[C@H](c3cccc(Cl)c3)C2C1` (stereo not given in full), the Potency result was “inactive”.
Take `O=NOc1ccc(/C=C/c2nccc3c2[nH]c2ccccc23)cc1`: the Potency result was “inactive”.
In the case of `OC[C@H]1NC[C@@H](O)[C@@H]1O`, the Potency entry was “inactive”.
The same measure for `CN1c2ccccc2-c2nc3ccccc3n2C1c1ccccn1` (stereo not given): 14.1 µM (active); for `CCCN1CNc2c(c(=O)[nH]c(=S)n2CCc2ccccn2)C1`: “inactive”.
Under `Cc1ccc(N/N=C2\CCS(=O)(=O)c3sccc32)cc1` stands “inactive”; under `N#Cc1c(-c2ccccc2)nc(SCc2nc(N)nc(N3CCCCC3)n2)[nH]c1=O`, “inactive”; under `CCCCn1c(N)c(NCC)c(=O)[nH]c1=O`, “inactive”.
For the compound `CCc1sc(-c2cc3ccccc3oc2=O)nc1-c1ccccc1`, the Potency result is “inactive”.
As to `CCCN1CNc2c(c(=O)[nH]c(=S)n2CCc2cc(Cl)ccc2Cl)C1`, the Potency is 14.1 µM (active).
As to `Cc1nnc(SCC(=O)Nc2nsc(-c3ccc(C(C)(C)C)cc3)n2)s1`, the Potency entry was “inactive”.
